Records with an inconclusive call do not appear. The source made the active and inactive calls. Unless noted, calls follow the shape of the full dose curve.
What was measured:
[1] = Natriuretic polypeptide receptor (hNpr1) antagonism - Pilot counterscreen GloSensor control cell line (AID 1347045); also: series mostly up to about 38 µM
How it was run: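 Control counterscreen: luciferase cGMP-biosensor HEK293 cells (no Npr1) received compound for 30 min at room temperature after GloSensor substrate loading. Luminescence was measured before and 20 min after soluble guanylyl cyclase activation by 50 uM nitroprusside.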

[2] = molecular target: Atrial natriuretic peptide receptor 1 (Homo sapiens) (UniProt P16066); assay: Natriuretic polypeptide receptor (hNpr1) antagonism - Pilot screen (AID 1347049);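 also: HEK293 cells with hNpr1 and GloSensor cGMP luciferase stimulated by 0.1 nM hNppA; agonist-evoked cGMP luminescence read 20 min after hNppA addition; series mostly up to about 58 µM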
Sequence of Atrial natriuretic peptide receptor 1 (Homo sapiens) (P16066 whole entry, looked up): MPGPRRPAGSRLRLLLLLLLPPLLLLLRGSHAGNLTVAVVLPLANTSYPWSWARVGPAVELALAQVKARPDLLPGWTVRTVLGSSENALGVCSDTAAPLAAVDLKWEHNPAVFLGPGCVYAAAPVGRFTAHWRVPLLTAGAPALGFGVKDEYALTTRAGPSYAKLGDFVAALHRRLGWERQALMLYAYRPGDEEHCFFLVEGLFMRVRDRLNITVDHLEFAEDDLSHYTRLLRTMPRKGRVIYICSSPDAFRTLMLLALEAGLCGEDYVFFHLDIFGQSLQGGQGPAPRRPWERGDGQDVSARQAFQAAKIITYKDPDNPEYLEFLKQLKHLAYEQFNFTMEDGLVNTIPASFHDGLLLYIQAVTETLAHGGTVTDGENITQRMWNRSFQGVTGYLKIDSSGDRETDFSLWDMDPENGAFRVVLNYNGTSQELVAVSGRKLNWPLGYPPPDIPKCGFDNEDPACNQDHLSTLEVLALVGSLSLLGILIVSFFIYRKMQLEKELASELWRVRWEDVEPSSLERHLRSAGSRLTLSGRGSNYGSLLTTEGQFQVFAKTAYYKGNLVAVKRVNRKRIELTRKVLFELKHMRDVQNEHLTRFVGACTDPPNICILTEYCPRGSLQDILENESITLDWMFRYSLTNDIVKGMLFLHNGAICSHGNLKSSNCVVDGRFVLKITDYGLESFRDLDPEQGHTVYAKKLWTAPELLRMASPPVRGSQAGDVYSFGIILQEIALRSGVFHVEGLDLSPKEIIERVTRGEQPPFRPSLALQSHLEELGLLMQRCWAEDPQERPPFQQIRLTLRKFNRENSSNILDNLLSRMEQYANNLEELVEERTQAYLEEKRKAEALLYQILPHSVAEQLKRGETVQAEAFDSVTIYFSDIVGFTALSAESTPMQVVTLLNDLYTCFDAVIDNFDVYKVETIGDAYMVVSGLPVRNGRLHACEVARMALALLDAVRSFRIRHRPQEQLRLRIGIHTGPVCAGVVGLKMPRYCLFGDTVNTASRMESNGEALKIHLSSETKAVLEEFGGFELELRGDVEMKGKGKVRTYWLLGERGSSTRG
How it was run: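 Cells expressing receptor plus cGMP biosensor are seeded and incubated overnight at 37C, then loaded with GloSensor reagent (2% final) at room temperature for 2 h. Library compounds go on for 30 min. A pre-read precedes agonist (hNppA, 0.1 nM final) and a 20-min readout.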

[3] = molecular target: Atrial natriuretic peptide receptor 2 (Homo sapiens) (UniProt P20594); assay: Natriuretic polypeptide receptor (hNpr2) antagonism - Pilot subtype selectivity assay (AID 1347050)
Sequence of Atrial natriuretic peptide receptor 2 (Homo sapiens) (P20594 whole entry, looked up): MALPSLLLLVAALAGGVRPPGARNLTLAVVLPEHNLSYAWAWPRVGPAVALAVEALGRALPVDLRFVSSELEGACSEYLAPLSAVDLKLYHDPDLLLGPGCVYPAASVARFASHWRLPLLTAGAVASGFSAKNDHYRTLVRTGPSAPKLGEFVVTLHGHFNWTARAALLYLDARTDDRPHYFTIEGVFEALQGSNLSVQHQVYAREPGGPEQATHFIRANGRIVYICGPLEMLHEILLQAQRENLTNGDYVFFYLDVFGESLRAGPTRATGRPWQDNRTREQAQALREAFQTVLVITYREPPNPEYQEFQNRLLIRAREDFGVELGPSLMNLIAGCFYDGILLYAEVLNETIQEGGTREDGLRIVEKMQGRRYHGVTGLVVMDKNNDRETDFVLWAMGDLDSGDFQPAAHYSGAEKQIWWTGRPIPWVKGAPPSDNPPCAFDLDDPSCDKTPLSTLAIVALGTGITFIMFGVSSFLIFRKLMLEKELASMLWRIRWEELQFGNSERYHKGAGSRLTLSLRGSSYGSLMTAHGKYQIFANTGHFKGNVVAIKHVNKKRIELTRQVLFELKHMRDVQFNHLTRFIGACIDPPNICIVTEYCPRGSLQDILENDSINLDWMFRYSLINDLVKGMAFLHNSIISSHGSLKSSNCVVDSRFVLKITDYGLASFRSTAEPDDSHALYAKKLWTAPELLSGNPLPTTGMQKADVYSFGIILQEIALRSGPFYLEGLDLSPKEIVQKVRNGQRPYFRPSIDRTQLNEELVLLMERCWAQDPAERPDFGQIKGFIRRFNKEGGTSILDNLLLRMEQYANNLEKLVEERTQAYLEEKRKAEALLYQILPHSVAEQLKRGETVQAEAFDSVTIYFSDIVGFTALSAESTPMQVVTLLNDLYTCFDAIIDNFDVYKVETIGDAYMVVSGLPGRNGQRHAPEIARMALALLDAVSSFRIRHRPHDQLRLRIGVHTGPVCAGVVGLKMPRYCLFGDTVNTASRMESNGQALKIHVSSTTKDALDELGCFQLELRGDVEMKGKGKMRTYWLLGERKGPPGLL
How it was run: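 Read-out: GloSensor luminescence (CCD imager), baseline vs post-stimulation. HEK293 cells expressing hNpr2; compounds pre-incubated 30-50 min at ambient temperature; hNppC 1 nM final, 20 min.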

[4] = NS1 protein of Zika virus - qHTS assay to identify small molecule inhibitors in human HEK 293 cells (AID 1347053; active = well fitted curve in the direction sought with a large enough effect; an effect the other way counts as inactive or inconclusive; also: series mostly up to about 46 µM; nearly all actives have a fitted effect of over 55% in size)
How it was run: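 Compound-treated (1 h pre-infection) HEK 293 cells infected with ZIKV MR766, MOI = 0.5; after 24 h at 37 C, NS1 read by TR-FRET; data normalized to uninfected and infected controls.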

[5] = molecular target: Parathyroid hormone/parathyroid hormone-related peptide receptor (Homo sapiens) (UniProt Q03431); assay: qHTS for PTHR1 Agonists: Optimization Screen against the NCGC LOPAC library (AID 1347079; active = well fitted curve in the direction sought with a large enough effect; an effect the other way counts as inactive or inconclusive;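 also: GloSensor cAMP luminescence in HEK-293 GP2 cells expressing human PTHR1 with IBMX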)
Sequence of Parathyroid hormone/parathyroid hormone-related peptide receptor (Homo sapiens) (Q03431 whole entry, looked up): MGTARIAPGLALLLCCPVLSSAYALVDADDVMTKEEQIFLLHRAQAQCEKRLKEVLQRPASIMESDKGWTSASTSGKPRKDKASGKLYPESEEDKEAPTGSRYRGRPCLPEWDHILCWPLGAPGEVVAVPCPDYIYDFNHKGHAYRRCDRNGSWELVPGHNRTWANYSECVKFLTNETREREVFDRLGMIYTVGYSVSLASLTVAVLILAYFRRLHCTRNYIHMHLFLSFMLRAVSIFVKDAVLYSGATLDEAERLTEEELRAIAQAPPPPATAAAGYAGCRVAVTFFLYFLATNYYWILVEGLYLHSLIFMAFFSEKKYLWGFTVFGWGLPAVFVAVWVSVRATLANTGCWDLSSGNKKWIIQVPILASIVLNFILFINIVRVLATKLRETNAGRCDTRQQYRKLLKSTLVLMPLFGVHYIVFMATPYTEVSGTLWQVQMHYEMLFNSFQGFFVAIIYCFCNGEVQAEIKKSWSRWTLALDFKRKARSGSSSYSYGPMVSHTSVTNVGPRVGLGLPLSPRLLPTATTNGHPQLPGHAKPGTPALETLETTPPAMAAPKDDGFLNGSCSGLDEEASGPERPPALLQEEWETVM
How it was run: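 HEK-293 GP2 cells, PTHR1 + GloSensor cAMP; 3000 cells/well, o/n. Luciferin + IBMX 0.5mM each (stock), 1 hr 37C. Cpd titration, 1 hr 37C. Lum after 15 min RT. Ctrl M-PTH(1-15) top 10uM.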

[6] = qHTS for Inhibitors of the Functional Ribonucleoprotein Complex (vRNP) of Lassa (LASV) Arenavirus: LASV Primary Screen - GLuc reporter signal (AID 1347082; calls by dose curve; tested in HEK293 reporter line; also: series mostly up to about 57 µM; nearly all actives have a fitted effect of over 60% in size)
[7] = qHTS for Inhibitors of the Functional Ribonucleoprotein Complex (vRNP) of Lassa (LASV) Arenavirus: Viability assay - alamar blue signal for LASV Primary Screen (AID 1347083; calls by dose curve; tested in HEK293 reporter line; also: series mostly up to about 57 µM; nearly all actives have a fitted effect of over 80% in size)
[8] = qHTS for Inhibitors of the Functional Ribonucleoprotein Complex (vRNP) of Lymphocytic Choriomeningitis Arenaviruses (LCMV): Viability assay - alamar blue signal for LCMV Primary Screen (AID 1347085; calls by dose curve; tested in HEK293 reporter line; also: series mostly up to about 57 µM; nearly all actives have a fitted effect of over 80% in size)
[9] = molecular target: Nucleoprotein (Lymphocytic choriomeningitis virus (strain Armstrong)) (UniProt P09992); assay: qHTS for Inhibitors of the Functional Ribonucleoprotein Complex (vRNP) of Lymphocytic Choriomeningitis Arenaviruses (LCMV): LCMV Primary Screen - GLuc reporter signal (AID 1347086); also: series mostly up to about 57 µM; nearly all actives have a fitted effect of over 70% in size
Sequence of Nucleoprotein (Lymphocytic choriomeningitis virus (strain Armstrong)) (P09992 whole entry, looked up): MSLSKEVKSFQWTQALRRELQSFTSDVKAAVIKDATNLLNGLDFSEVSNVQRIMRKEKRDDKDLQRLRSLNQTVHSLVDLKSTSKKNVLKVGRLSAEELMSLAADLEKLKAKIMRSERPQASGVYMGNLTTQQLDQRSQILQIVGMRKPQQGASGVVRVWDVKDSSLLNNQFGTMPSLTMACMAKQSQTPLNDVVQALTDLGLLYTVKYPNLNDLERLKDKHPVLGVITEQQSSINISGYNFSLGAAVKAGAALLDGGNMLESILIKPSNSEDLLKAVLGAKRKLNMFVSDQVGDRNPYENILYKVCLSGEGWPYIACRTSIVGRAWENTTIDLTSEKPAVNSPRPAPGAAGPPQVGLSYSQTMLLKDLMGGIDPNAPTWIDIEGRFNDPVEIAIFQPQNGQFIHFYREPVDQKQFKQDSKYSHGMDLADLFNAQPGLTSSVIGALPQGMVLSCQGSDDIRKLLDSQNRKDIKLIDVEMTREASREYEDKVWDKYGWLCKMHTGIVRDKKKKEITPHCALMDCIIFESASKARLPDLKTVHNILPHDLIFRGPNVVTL

[10] = molecular target: T1, Tyrosine-protein phosphatase non-receptor type substrate 1 (Homo sapiens) + Leukocyte surface antigen CD47 (Homo sapiens) (UniProt P78324+Q08722); assay: CD47-SIRPalpha protein protein interaction - LANCE assay qHTS validation (AID 1347057; active = well fitted curve in the direction sought with a large enough effect in the signal ratio, with a control signal flat, not every such curve was filed as active; the % refers to the signal ratio; also: potency is read from the fitted curve at half-maximal effect)
T1 sequence (P78324 whole entry, looked up, the tested form may be a part): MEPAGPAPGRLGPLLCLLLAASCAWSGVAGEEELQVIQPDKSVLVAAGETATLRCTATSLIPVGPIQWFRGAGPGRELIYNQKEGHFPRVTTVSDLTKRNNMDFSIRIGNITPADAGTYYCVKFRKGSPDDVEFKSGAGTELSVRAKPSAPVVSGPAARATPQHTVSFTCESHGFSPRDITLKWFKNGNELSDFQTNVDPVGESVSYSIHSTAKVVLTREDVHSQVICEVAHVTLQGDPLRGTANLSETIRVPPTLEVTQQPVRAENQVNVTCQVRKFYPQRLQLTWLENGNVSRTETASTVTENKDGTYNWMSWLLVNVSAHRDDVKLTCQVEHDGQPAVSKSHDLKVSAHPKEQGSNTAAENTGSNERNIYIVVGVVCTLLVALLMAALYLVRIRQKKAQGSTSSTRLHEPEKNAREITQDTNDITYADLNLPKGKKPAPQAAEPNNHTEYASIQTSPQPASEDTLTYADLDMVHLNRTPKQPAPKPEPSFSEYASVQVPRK
T1 sequence (Q08722 whole entry, looked up, the tested form may be a part): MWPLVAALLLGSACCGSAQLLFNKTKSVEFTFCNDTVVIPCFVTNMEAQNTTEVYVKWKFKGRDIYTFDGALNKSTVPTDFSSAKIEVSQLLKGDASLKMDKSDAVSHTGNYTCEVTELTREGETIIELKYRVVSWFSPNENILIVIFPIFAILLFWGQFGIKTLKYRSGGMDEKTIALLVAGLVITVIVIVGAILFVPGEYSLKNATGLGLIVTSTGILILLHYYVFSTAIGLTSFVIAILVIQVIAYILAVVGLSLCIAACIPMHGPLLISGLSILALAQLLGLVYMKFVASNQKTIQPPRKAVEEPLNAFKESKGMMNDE
How it was run: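 Inhibition of soluble CD47/SIRPalpha ectodomain association by titrated compounds, measured as 665/615 nm time-resolved FRET ratio after sequential 30 min room-temperature incubations.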

[11] = molecular target: T1, Tyrosine-protein phosphatase non-receptor type substrate 1 (Homo sapiens) + Leukocyte surface antigen CD47 (Homo sapiens); assay: CD47-SIRPalpha protein protein interaction - HTRF assay qHTS validation (AID 1347058; active = well fitted curve in the direction sought with a large enough effect in the signal ratio, not every such curve was filed as active; the % refers to the signal ratio; also: series mostly up to about 38 µM)
How it was run: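 Soluble extracellular domains (6His-CD47, Avi-tag-biotinylated SIRPalpha) in PBS pH 7.4 with 0.05% IGEPAL CA-630. Compounds were preincubated 30 min at RT with CD47 and anti-His-Eu, then SIRPalpha and SAV-XL665 were added. TR-FRET 665/615 ratio.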

[12] = molecular target: T1, Tyrosine-protein phosphatase non-receptor type substrate 1 (Homo sapiens) + Leukocyte surface antigen CD47 (Homo sapiens); assay: CD47-SIRPalpha protein protein interaction - Alpha assay qHTS validation (AID 1347059; active = well fitted curve in the direction sought with a large enough effect; an effect the other way counts as inactive or inconclusive;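 also: bead proximity luminescence from CD47 binding SIRPalpha after compound preincubation with SIRPalpha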)
How it was run: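 In PBS (pH 7.4) with 0.05% IGEPAL CA-630, compound is preincubated with biotin-Avi-SIRPalpha ectodomain before His-CD47 ectodomain and affinity beads are added. Light-protected room-temperature incubations; AlphaScreen readout.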

Measured: Potency

COc1ccc2c(c1O)-c1cccc3c1[C@@H](C2)N(C)CC3
not listed: [10] | [11] | [12]
inactive: all other assays above

CCCN(CCC)C1Cc2cc(OC)c(OC)cc2C1
not listed: [2]
inactive: all other assays above

C[N+]1(C)[C@@H]2CC(OC(=O)[C@H](CO)c3ccccc3)C[C@H]1[C@H]1O[C@@H]12 (stereo partly drawn)
inactive: [6] | [7] | [8] | [9]

O=C1C=CC(=O)C=C1
not listed: [1] | [6] | [9]
inactive: all other assays above

CN(N=O)c1ccc(O)c(O)c1
active: [10] 18.5 µM
not listed: [1] | [11] | [12]
inactive: all other assays above

Oc1ccc2c3c1O[C@H]1c4[nH]c5ccccc5c4C[C@@]4(O)C(C2)N(CC2CC2)CCC314 (stereo partly drawn)
not listed: [1]
inactive: all other assays above

Source: PubChem BioAssay (NCATS)
